We go through 15 compounds from PubChem BioAssay (EPA / NIEHS).

Inconclusive results are not listed. Active and inactive are the calls of the source. Rule for the calls, unless noted: active = hit-call score of the fitted dose curve at least 0.9, where 1 is the maximum; inconclusive = response in the unintended direction; inactive = score below 0.9.

Assay [1] concerns the target Retinoic acid receptor RXR-alpha (Homo sapiens) (UniProt P19793). The assay can be described thus: ATG_RXRa_TRANS: Attagene TRANS-FACTORIAL HepG2 Assay for human Retinoid X Receptor alpha (RXRa) (AID 2283012). In short, it runs like this:
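Cells (HepG2) carried transiently transfected GAL4-responsive reporter units. Following a 24 h chemical incubation, reporter mRNA induction was read via RT-PCR fragment analysis; DMSO served as negative control and baseline.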

Assay [2] addresses human Retinoid X Receptor beta (RXRb), RXRB (gene 6257) (UniProt P28702). The assay can be described thus: ATG_RXRb_TRANS: Attagene TRANS-FACTORIAL HepG2 Assay for human Retinoid X Receptor beta (RXRb) (AID 2283013). The gist of the method:
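Multiplexed TRANS reporter assay in HepG2; 24 h dosing; reporter mRNA by RT-PCR/CE fluorescence; gain-of-signal relative to DMSO.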

Assay [3] has as its target human Thyroid Receptor alpha (THRa1), THRA (gene 7067) (UniProt P10827). Kind of assay: ATG_THRa1_TRANS: Attagene TRANS-FACTORIAL HepG2 Assay for human Thyroid Receptor alpha (THRa1) (AID 2283014). In short, it runs like this:
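Reporter transcript induction, read by capillary electrophoresis of 6-FAM-labelled RT-PCR products, reflects activity of a transfected THRa1-Gal4 fusion in HepG2 liver cells. Cells were dosed for 24 h; activity was fitted in the positive direction against DMSO.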

Read-out in assay [4]: E-selectin (Homo sapiens) (UniProt P16581)
The assay can be described thus: BSK_3C_Eselectin: BioMAP Diversity Plus: 3C Assay for Eselectin Biomarker Activity (AID 2283015; active = hit-call score of the fitted dose curve at least 0.9, where 1 is the maximum; inactive = score below 0.9;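 for outcome: cell surface E-selectin protein quantified by ELISA 24 h after dosing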). To be noted: primary human endothelial cells (HUVEC); actives raise or lower the signal. In short, it runs like this: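 ELISA read-out of E-selectin on endothelial monolayers after 24 h chemical treatment. Human umbilical vein primary cells served as the system, with DMSO defining baseline activity for bidirectional fitting.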

Read-out in assay [5]: Interleukin-1 alpha (IL1a), IL1A (gene 3552)
Kind of assay: BSK_BE3C_IL1a: BioMAP Diversity Plus: BE3C Assay for Interleukin-1 alpha (IL1a) Biomarker Activity (AID 2283016; active = hit-call score of the fitted dose curve at least 0.9, where 1 is the maximum; inactive = score below 0.9). Particulars: primary human bronchial epithelial cells; actives raise or lower the signal. In short, it runs like this: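 Cultures of primary human bronchial epithelial cells receive test chemical. After 24 h, IL-1a is quantified by ELISA, while parallel wells are fixed in TCA and SRB-stained for total protein. Changes in either direction are fitted relative to DMSO.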

Read-out in assay [6]: Monocyte Chemoattractant Protein-1 (MCP1), CCL2 (gene 6347)
Kind of assay: BSK_3C_MCP1: BioMAP Diversity Plus: 3C Assay for Monocyte Chemoattractant Protein-1 (MCP1) Biomarker Activity (AID 2283017; active = hit-call score of the fitted dose curve at least 0.9, where 1 is the maximum; inactive = score below 0.9). Particulars: primary human endothelial cells (HUVEC); actives raise or lower the signal. The gist of the method:
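ELISA read-out of MCP-1 from human umbilical vein endothelial cell cultures harvested 24 h post-dosing. Gain or loss of signal was fitted relative to DMSO.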

Read-out in assay [7]: Monocyte Chemoattractant Protein-1 (MCP1), CCL2 (gene 6347)
Kind of assay: BSK_4H_MCP1: BioMAP Diversity Plus: 4H Assay for Monocyte Chemoattractant Protein-1 (MCP1) Biomarker Activity (AID 2283018; active = hit-call score of the fitted dose curve at least 0.9, where 1 is the maximum; inactive = score below 0.9). Particulars: primary human endothelial cells (HUVEC); actives raise or lower the signal. The gist of the method: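 Readout: MCP-1 ELISA on compound-treated HUVEC, sampled 24 h post-dosing. Baseline and negative control DMSO; bidirectional fit. Overt toxicity checked alongside by sulforhodamine B protein staining at time of biomarker measurement.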

Read-out in assay [8]: Human Leukocyte Antigen - DR isotype (HLADR), HLA-DRA (gene 3122)
Kind of assay: BSK_3C_HLADR: BioMAP Diversity Plus: 3C Assay for Human Leukocyte Antigen - DR isotype (HLADR) Biomarker Activity (AID 2283019; active = hit-call score of the fitted dose curve at least 0.9, where 1 is the maximum; inactive = score below 0.9). Particulars: primary human endothelial cells (HUVEC); actives raise or lower the signal. In short, it runs like this: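 ELISA readout of surface HLA-DR on human umbilical vein endothelium, taken 24 h after chemical treatment. Gain- and loss-of-signal were both fitted relative to DMSO.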

human Retinoid X Receptor beta (RXRb), RXRB (gene 6257), sequence (P28702 whole entry, looked up): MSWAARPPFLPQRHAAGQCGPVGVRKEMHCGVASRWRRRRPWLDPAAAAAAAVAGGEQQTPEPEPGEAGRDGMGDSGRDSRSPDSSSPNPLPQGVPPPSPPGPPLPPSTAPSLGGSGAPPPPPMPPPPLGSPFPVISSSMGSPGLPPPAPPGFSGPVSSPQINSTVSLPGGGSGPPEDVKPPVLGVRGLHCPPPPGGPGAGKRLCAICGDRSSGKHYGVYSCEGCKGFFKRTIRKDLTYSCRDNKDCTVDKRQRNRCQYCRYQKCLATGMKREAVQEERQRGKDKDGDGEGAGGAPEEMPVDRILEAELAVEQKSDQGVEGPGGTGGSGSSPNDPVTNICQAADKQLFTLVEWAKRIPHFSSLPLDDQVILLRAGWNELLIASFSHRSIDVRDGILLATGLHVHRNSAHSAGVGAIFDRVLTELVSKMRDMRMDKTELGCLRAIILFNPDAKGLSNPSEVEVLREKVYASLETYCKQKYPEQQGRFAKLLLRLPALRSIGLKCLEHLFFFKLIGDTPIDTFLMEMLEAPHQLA
Retinoic acid receptor RXR-alpha (Homo sapiens), sequence (P19793 whole entry, looked up, the tested form may be a part): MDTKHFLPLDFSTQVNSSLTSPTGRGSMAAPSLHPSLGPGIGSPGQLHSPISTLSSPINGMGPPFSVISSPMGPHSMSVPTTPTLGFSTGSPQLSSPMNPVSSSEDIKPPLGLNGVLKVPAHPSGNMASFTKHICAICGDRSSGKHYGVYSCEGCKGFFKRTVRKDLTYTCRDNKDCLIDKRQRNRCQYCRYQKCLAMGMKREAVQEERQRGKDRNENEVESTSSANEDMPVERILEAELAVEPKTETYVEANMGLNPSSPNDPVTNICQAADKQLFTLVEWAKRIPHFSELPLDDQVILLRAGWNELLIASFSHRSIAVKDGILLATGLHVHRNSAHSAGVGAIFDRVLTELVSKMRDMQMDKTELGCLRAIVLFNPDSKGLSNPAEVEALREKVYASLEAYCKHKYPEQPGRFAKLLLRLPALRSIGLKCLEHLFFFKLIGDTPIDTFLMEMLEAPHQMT
human Thyroid Receptor alpha (THRa1), THRA (gene 7067), sequence (P10827 whole entry, looked up, the tested form may be a part): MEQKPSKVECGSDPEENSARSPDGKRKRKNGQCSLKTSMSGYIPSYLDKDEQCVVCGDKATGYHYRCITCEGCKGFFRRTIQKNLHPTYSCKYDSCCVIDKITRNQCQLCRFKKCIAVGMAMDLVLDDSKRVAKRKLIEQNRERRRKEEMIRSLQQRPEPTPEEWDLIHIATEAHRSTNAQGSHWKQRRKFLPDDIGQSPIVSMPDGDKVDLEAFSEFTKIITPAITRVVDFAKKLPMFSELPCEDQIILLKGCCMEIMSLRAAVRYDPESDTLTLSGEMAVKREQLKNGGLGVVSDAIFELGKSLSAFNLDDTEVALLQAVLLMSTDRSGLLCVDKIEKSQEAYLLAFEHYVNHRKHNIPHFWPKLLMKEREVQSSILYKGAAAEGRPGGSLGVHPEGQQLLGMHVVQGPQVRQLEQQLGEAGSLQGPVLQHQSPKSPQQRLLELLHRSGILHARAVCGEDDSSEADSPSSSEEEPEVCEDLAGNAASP
E-selectin (Homo sapiens), sequence (P16581 whole entry, looked up): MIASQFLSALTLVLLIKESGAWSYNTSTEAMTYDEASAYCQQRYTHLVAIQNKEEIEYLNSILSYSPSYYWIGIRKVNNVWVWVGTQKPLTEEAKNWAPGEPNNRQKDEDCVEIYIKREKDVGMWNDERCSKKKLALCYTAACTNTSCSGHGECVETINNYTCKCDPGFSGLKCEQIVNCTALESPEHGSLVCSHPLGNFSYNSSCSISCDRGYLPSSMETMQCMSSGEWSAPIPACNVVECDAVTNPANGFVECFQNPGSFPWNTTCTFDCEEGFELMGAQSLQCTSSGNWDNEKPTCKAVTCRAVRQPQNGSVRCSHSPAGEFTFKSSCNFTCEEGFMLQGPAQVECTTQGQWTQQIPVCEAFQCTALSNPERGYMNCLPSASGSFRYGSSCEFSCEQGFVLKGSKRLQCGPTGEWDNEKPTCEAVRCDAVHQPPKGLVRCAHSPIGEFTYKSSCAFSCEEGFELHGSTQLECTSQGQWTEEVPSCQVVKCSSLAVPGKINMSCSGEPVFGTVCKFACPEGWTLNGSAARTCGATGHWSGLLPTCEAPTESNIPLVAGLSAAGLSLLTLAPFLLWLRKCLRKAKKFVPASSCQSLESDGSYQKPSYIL

For `NC(=O)NC1NC(=O)NC1=O` (configuration not stated), the compound was called inactive in assay [1], in assay [2] and in assay [3].

Take `c1ccc2[nH]ccc2c1`: the call in assay [1], in assay [2] and in assay [3] was inactive.

Consider `CCCCCCCCCOC(C)=O`, for which the compound was called inactive in assay [1], in assay [2] and in assay [3].

Regarding `C=C(C)C(=O)Nc1ccc(Cl)c(Cl)c1`, the compound was called inactive in assay [1] and in assay [3]. Moreover, the AC50 in assay [2] was 41 µM (active).

For the compound `CCCCNC(=O)NS(=O)(=O)c1ccc(C)cc1`, the call in assay [1], in assay [2] and in assay [3] was inactive.

As for `COc1cc(C(C)(C)C)c(O)c(C(C)(C)C)c1`, the AC50 in assay [1] is 15.4 µM (active); in assay [2] it was 0.745 µM (active). Besides, in assay [3], the compound was called inactive.

For the compound `CCCCCCCCCC=O`, the outcome in assay [1], in assay [4], in assay [5], in assay [6] and in assay [7] was inactive. For the same compound, the AC50 is 59 µM (active) in assay [2] and 32.3 µM (active) in assay [8].

With `O=C(O)c1cn(C2CC2)c2cc(N3CCNCC3)c(F)cc2c1=O`, the call in assay [1], in assay [2], in assay [4], in assay [5], in assay [6] and in assay [7] was inactive. The outcome in assay [8] was inactive.

Consider `Clc1cccc(Cl)n1`, for which the outcome in assay [1], in assay [2] and in assay [3] was inactive.

On to `C=C(C)C(=O)O[C@H]1C[C@@H]2CC[C@@]1(C)C2(C)C`, for which the compound was classed as inactive in assay [1]. Also, the AC50 in assay [2] is 100 µM (active); in assay [4], 15.1 µM (active); in assay [5], 20 µM (active); in assay [6], 20 µM (active); in assay [7], 5.54 µM (active); in assay [8], 9.37 µM (active).

For the compound `CCOc1ccccc1OCC`, the compound was called inactive in assay [1], in assay [2] and in assay [3].

As to `Cc1ccccc1C=O`, the compound was classed as inactive in assay [1], in assay [2] and in assay [3].

Take `COc1nc(C)nc(N)n1`: the call in assay [1], in assay [2] and in assay [3] was inactive.

Regarding `O=C(Oc1ccccc1)c1ccc(O)cc1`, the call in assay [1], in assay [2] and in assay [3] was inactive.

Turning to `CCn1c2ccccc2c2cc(N)ccc21`, the call in assay [1], in assay [3], in assay [4] and in assay [5] was inactive. The AC50 in assay [2] was 14.3 µM (active); in assay [6] it was 0.641 µM (active); in assay [7], 0.812 µM (active); in assay [8], 1.57 µM (active).

For orientation: AC50 means the concentration at which the activity in the assay is half-maximal.
